High-throughput results as filed in PubChem BioAssay.
FMDV inh: High Throughput Screening for Foot and Mouth Disease Virus Antivirals; FMDV antiviral cell-based qHTS; Potency, µM (doses to about 57.9 µM), most hits filed as inhibitors; actives 1.2% (n = 410,000); calls by dose curve; tested in HEK293T cells; also: read-out not given here; nearly all actives have a fitted effect of over 45% in size
Cycloheximide cs: Cycloheximide Counterscreen for Small Molecule Inhibitors of Shiga Toxin; AID 2314, 2010; cell reporter, cycloheximide protein synthesis inhibition counterscreen; max response, %; actives 12% (n = 300,000); in the data active = max response mostly above about 13%, no sharp cut-off; inactive = mostly below about 14%; also: read at 38.3 µM for the half of the compounds with a filed dose
Shiga toxin inh: A qHTS for Small Molecule Inhibitors of Shiga Toxin; Vero cells, Shiga toxin protein synthesis inhibition reporter; inhibition, % at 38.7 µM; actives 9.2% (n = 290,000); AID 2315, 2010; in the data active = inhibition mostly above about 28%, no sharp cut-off; inactive = mostly below about 43%
Sm TGR inh: qHTS Assay for the Inhibitors of Schistosoma Mansoni Peroxiredoxins. AID 485364, 2010. Potency, µM (highest dose often 114 µM), hits mostly inhibitors. purified TGR, DTNB reduction, TNB absorbance 405 nm. Schistosoma mansoni thioredoxin glutathione reductase (TGR), Q962Y6. actives 3% (n = 360,000); active = well fitted inhibition curve with a large enough effect; inconclusive = small, poorly fitted or top-dose-only effect; inactive = no such curve, though single readings can be large or run the other way; also: nearly all actives have a fitted effect of over 60% in size
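First, TGR (20 nM dispensed) and NADPH were mixed with compound. Second, a 15 min room-temperature incubation followed. Third, further NADPH and then DTNB were added to start the reaction. Finally, TNB absorbance was monitored kinetically.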
Numbers stand for hits; – = inactive; ? = inconclusive; · = not tested or not shown; ! = not active in a repeat. Most compounds without a hit are left out; they make up all but 12% or so of the library.

SMILES | FMDV inh | Cycloheximide cs | Shiga toxin inh | Sm TGR inh
CSc1ccccc1C(=O)Nc1nc2ccccc2c(=O)[nH]1 | – | 32 | 80 | –
CC(C)(C)c1csc(CS(=O)(=O)c2ccccn2)n1 | – | 23.6 | 88.5 | –
Cc1noc(C)c1CCC(=O)N1CCCC(CCC(=O)NCc2ccc(F)c(F)c2)C1 (centres undefined) | – | 19.3 | – | –
O=C(NCCN1CCOCC1)c1cccs1 | – | – | – | –
COc1ccc2cc3cc(C(=O)N4CCCC(C)C4)oc3nc2c1 (centres undefined) | – | 38 | 82 | –
Cc1ccc2c(COC(=O)c3ccccc3Cl)cc(=O)oc2c1 | – | 42.1 | 59.0 | –
COCCCn1c(=O)c2sccc2n2c(CCCC(=O)NC3CCC(C)CC3)nnc12 (centres undefined) | – | · | · | –
Cc1cccc(NC(=O)Cn2nc(-c3ccccc3)c3cnc4ccccc4c32)c1 | – | · | · | –
O=C1CC(c2ccccc2)Oc2cc(O)cc(O)c21 (centres undefined) | – | 16 | 57 | –
CC(C)(C)c1ccc(C(=O)NC(=S)NNC(=O)COc2ccccc2)cc1 | – | 17 | – | –
O=C(O)C1CC=CCC1C(=O)Nc1ccc(F)c(F)c1 (centres undefined) | – | – | – | –
Cc1ccc(/C(O)=C2\C(=O)C(=O)N(Cc3cccnc3)C2c2ccccc2[N+](=O)[O-])cc1 (centres undefined) | – | 37.3 | 83.3 | –
Cc1cccc(N2CCN(C(=O)Cc3c(C(=O)O)c(C)cn3C)CC2C)c1 (centres undefined) | – | · | · | –
Cc1nn(-c2nc3ccccc3s2)c(N)c1-c1ccccc1 | · | 72.4 | 90.5 | –
Cc1ccc(NC(=O)c2cnc(N3CCCCC3)c3ccccc23)c(C)c1 | – | · | · | –
Cc1nnc(SCC2=C(C(=O)O)N3C(=O)C(NC(=O)c4cccc(F)c4F)C3SC2)s1 (centres undefined) | – | – | – | 10µM
O=C1CCCC(=O)C1C1c2ccccc2CCN1C(=O)CCl (centres undefined) | – | – | – | 45µM
O=S(=O)(c1cc(F)ccc1F)N1CCC2(CC1)OCCO2 | – | 60 | 85 | –
CN(Cc1ccc(OC(F)F)cc1)C(=O)c1cccc(S(=O)(=O)N2CCN(c3ccccc3)CC2)c1 | 20µM | · | · | ·
COc1ccc(/C=C/C(=O)N(C(C)C)C(C)C)cc1Br | – | 23.7 | 50.8 | –
COc1ccccc1NC(=O)Cn1c(=O)n(Cc2ccc3c(c2)OCO3)c(=O)c2oc3ccccc3c21 | – | · | · | –
COc1ccc(S(=O)(=O)N2c3cc(Cl)ccc3Oc3nc4ccccc4nc32)cc1 | – | – | 50 | –
CCc1ccc(CN(C)C(=O)c2ccc3c(=O)n4c(nc3c2)CCC4)cc1 | – | – | – | ?
O=C(Nc1ccc(CN2CCOCC2)cc1)c1ccc(-c2cccc(Cl)c2)o1 | 35µM | – | – | –
CC(C)(C)c1ccc(C(=O)NCC(c2cccs2)S(=O)(=O)c2ccc(F)cc2)cc1 (centres undefined) | 20µM | · | · | –
SMILES | FMDV inh | Cycloheximide cs | Shiga toxin inh | Sm TGR inh
Cc1cc(C(=O)COC(=O)c2ccc[nH]c2=O)c(C)n1-c1ccc(F)cc1 | – | 39 | 76 | –
Cc1c(C(=O)/C=C/N(C)C)nnn1-c1ccc(F)c(Cl)c1 | – | 33 | 76 | –
COCCN=c1scc(C)n1/N=C/C1CC2C=CC1C2 (centres undefined) | – | 13 | – | –
COc1ccc(C(=O)N2CCCC(c3ccccc3)C2)cc1 (centres undefined) | – | – | – | –
O=C(c1cccn1-c1nnc(N2CCCC2)s1)N1CCN(c2ccc(Cl)cc2)CC1 | – | · | · | –
O=C(NCc1ccc2c(c1)CCN2C(=O)c1ccccc1)c1ccco1 | – | · | · | –
O=C(NC1CCS(=O)(=O)C1)c1sc2ccccc2c1Cl (centres undefined) | – | – | – | –
CCOc1ccc(CC2C(=O)NC(=O)N(c3ccc(CC)cc3)C2=O)cc1 (centres undefined) | – | – | – | –
C#CCOCCOCCOCCNc1nc(N2CCN(C(=O)[C@H](CCC(=O)O)n3cc(C(N)[C@H](C)CC)nn3)CC2)nc(N2CCN(C(=O)[C@H](Cc3ccc(O)cc3)n3cc(C(N)[C@H](C)CC)nn3)CC2)n1 (some centres undefined) | – | – | – | 50.1µM
O=C(CN1CCCCCC1)Nc1ccc([N+](=O)[O-])cc1Br | – | – | – | –
COc1ccc(C2CC(=O)c3cc(-c4nc(-c5cccc([N+](=O)[O-])c5)cs4)c(=O)n(-c4ccccc4N)c3C2)cc1 (centres undefined) | – | · | · | –
